Test results published in PubChem BioAssay (Tox21).
Records with an inconclusive call do not appear. Where a call stands in place of a potency, no number is given. Values without a mark were called inactive. Activity calls are given as the source filed them. Unless noted, the call rests on the fitted dose curve; in most records, active means well fitted curve in the direction sought with a large enough effect in the repeat runs; inconclusive means weak or mixed curves; inactive means no such curve, though single readings can be large; an effect the other way counts as inactive or inconclusive.

Experiments:
[1] = target: Retinoic acid receptor RXR-alpha (Homo sapiens) (UniProt P19793); assay: qHTS assay to identify small molecule agonists of the RXR signaling pathway (AID 1159527; calls by dose curve; further: nearly all actives have a fitted effect of over 35% in size)
In short: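 Read-out: beta-lactamase FRET ratio (405 nm excitation, 460 and 530 nm emission) after 2 hr substrate loading at room temperature. Cells were RXR-alpha-UAS-bla HEK 293T treated with compounds for 16 hr in 2% charcoal-stripped FBS medium.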

[2] = qHTS assay to identify small molecule agonists of the RXR signaling pathway - cell viability counter screen (AID 1159529); further: nearly all actives have a fitted effect of over 50% in size
In short: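 HEK 293T RXRa-bla cells, 2% CS-FBS; 5 h settle; cpd 16 h 37 C, 5% CO2; CellTiter-Glo 30 min RT, luminescence. Tetraoctyl ammonium bromide as positive control.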

[3] = qHTS assay to identify small molecule antagonists of the retinoid acid receptor (RAR) signaling pathway - cell viability counter screen (AID 1159551); further: nearly all actives have a fitted effect of over 35% in size
In short: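 Luminescent ATP quantitation (CellTiter-Glo) gave cell viability in C3RL4 cells exposed to test chemicals for 6 h at 37 C alongside 1 uM final retinol.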

[4] = qHTS assay to identify small molecule antagonists of the retinoic acid receptor (RAR) signaling pathway (AID 1159552; further: nearly all actives have a fitted effect of over 50% in size)
In short: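 Cells of the C3RL4 line were seeded, incubated overnight, then dosed with compounds in DMSO followed immediately by retinol (1 uM final). Six hours later luciferase detection reagent went in; signal was measured after 30 min at RT.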

[5] = qHTS assay to identify small molecule agonists of the retinoic acid receptor (RAR) signaling pathway (AID 1159553); conditions: C3RL4 RARE luciferase reporter, agonist, 6 h; activation: at 73.3 µM (top of the series); further: potency means the concentration at half of the fitted maximal effect
In short: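 Luminescence from a RARE-driven luciferase reporter in C3RL4 cells served as the read-out, measured after 30 min with detection reagent at room temperature. Compounds in DMSO were applied for 6 hr at 37 C following overnight seeding.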

[6] = qHTS assay to identify small molecule antagonists of the estrogen related receptor (ERR) signaling pathway from Tox21 library - cell viability counter screen (AID 1224834); further: nearly all actives have a fitted effect of over 30% in size
In short: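 Fluorescence from CellTiter-Fluor gives the viability read-out, taken 30 min after reagent addition. Before that, ERR cells seeded 6 h earlier were incubated with compounds for 17.5 h at 37 C.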

[7] = target: Luciferin 4-monooxygenase (Photinus pyralis) (UniProt P08659); assay: qHTS assay to identify small molecule inhibitors of firefly luciferase (AID 1224835); further: nearly all actives have a fitted effect of over 25% in size
In short: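 Quantitative HTS format; KM concentrations of both substrates. Purified P. pyralis FLuc activity quantified from luminescence images.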

[8] = qHTS assay to identify small molecule agonists of the constitutive androstane receptor (CAR) signaling pathway - cell viability counter screen (AID 1224836); further: nearly all actives have a fitted effect of over 45% in size
In short: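 HepG2-CYP2B6-hCAR, 2500 cells/well, 4 h pre-incubation; cpd 15 conc + PK11195 0.75 uM final; 23 h, 37 C/5% CO2; CellTiter-Fluor, fluorescence.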

[9] = qHTS assay to identify small molecule antagonists of the constitutive androstane receptor (CAR) signaling pathway - cell viability counter screen (AID 1224837); further: nearly all actives have a fitted effect of over 45% in size
In short: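 HepG2-CYP2B6-hCAR cells, 2500/well, 4 hr pre-incubation; compound titration, 15 conc.; CITCO 50 nM final; 23 hr, 37 C/5% CO2; CellTiter-Fluor, fluorescence intensity.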

[10] = qHTS assay to identify small molecule antagonists of the estrogen related receptor signaling pathway with the pleiotropic PPARgamma coactivator (PGC) from Tox21 10K library - cell viability counter screen (AID 1224840; active means well fitted cell-killing curve with a large enough effect in the repeat runs, not every such curve was filed as active; further: nearly all actives have a fitted effect of over 40% in size)
In short: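 PGC/ERR cells, 2,000/well; 6 h pre-incubation 37 C/5% CO2; cpd in DMSO via pin tool; 17.5 h 37 C; CellTiter-Fluor, 30 min; fluorescence.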

[11] = qHTS assay to identify small molecule agonists of the hypoxia (HIF-1) signaling pathway - cell viability counter screen (AID 1224844; calls by dose curve; further: nearly all actives have a fitted effect of over 50% in size)
In short: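 ME-180 HRE-bla cells, 2,000/well, 0.5% dialyzed FBS; 5 hr settle, 17 hr compound at 37C/5% CO2; CCF4-AM reporter read first, then CellTiter-Glo luminescence after 30 min RT.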

[12] = qHTS assay to identify small molecule agonists of the hypoxia (HIF-1) signaling pathway (AID 1224846; active means well fitted activation curve with a large enough effect in the signal ratio in the repeat runs, not every such curve was filed as active; the % refers to the signal ratio)
In short: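 Cell line: CellSensor HRE-bla ME-180; 2,000 cells/well; 0.5% dialyzed FBS; 5 h preincubation; DMSO compound pin transfer; 17 h, 37C, 5% CO2; CCF4-AM added; bla FRET signal scored for activation.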

[13] = qHTS assay to identify small molecule antagonists of the estrogen related receptor signaling pathway with the pleiotropic PPARgamma coactivator (PGC) from Tox21 10K library (AID 1224841; call rule not given here; further: actives are mostly falling curves and most rising ones were filed inactive; nearly all actives have a fitted effect of over 50% in size)
In short: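 PGC/ERR cell line, 2,000 cells/well; 6 h pre-incubation 37 C/5% CO2; compounds (DMSO) pinned in; 18 h, 37 C; One-Glo, 30 min RT; luminescence.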

[14] = qHTS assay to identify small molecule agonists of the estrogen related receptor signaling pathway with the pleiotropic PPARgamma coactivator (PGC) from Tox21 10K library (AID 1224842); further: nearly all actives have a fitted effect of over 15% in size
In short: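 PGC/ERR reporter cells (NTP line) were seeded 2,000 per well, rested 6 h at 37 C/5% CO2, then pin-dosed with compounds in DMSO for 18 h at 37 C; luciferase read by One-Glo luminescence after 30 min at room temperature.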

[15] = qHTS assay to identify small molecule agonists of H2AX - cell viability counter screen (AID 1224847; calls by dose curve; further: top concentration of the series differs between compounds; nearly all actives have a fitted effect of over 30% in size)
In short: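 Cells plated first: CHO-K1, 1000 per well in 10% FBS medium, incubated overnight at 37C. Then 15-point compound titration added (final DMSO 0.76%) for 3 hr. Finally CellTiter-Glo added and luminescence read.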

[16] = qHTS assay to identify small molecule antagonists of the estrogen related receptor (ERR) signaling pathway from Tox21 library (AID 1224848); further: nearly all actives have a fitted effect of over 50% in size
In short: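 Screening used an ERR reporter line supplied by NTP, exposed for 18 h at 37 C to library compounds delivered in DMSO. Signal was luciferase luminescence developed with ONE-Glo at room temperature for 30 min.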

[17] = target: Thyrotropin receptor (Homo sapiens) (UniProt P16473); assay: qHTS assay to identify small molecule agonists of the thyroid stimulating hormone receptor (TSHR) signaling pathway (AID 1224843; calls by dose curve; further: nearly all actives have a fitted effect of over 45% in size)
In short: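 Cell line HEK293 with TSHR; density 800/well. Exposure 30 min RT. Readout HTRF cAMP (cAMP-d2/anti-cAMP-cryptate), 1 h RT before reading.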

[18] = target: Nuclear receptor subfamily 1 group I member 3 (Homo sapiens) (UniProt Q14994); assay: qHTS assay to identify small molecule antagonists of the constitutive androstane receptor (CAR) signaling pathway (AID 1224838);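 further: HepG2 cells stably expressing hCAR with CYP2B6 luciferase reporter stimulated by CITCO; nearly all actives have a fitted effect of over 40% in size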
In short: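 HepG2-CYP2B6-hCAR cells; 4 h pre-incubation; cpd (15 conc) + CITCO 50 nM final; 24 h, 37 C/5% CO2; ONE-Glo, luminescence.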

[19] = target: Nuclear receptor subfamily 1 group I member 3 (Homo sapiens) (UniProt Q14994); assay: qHTS assay to identify small molecule agonists of the constitutive androstane receptor (CAR) signaling pathway (AID 1224839);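 further: HepG2 cells stably carrying human CAR and a CYP2B6 luciferase reporter; nearly all actives have a fitted effect of over 15% in size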
In short: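 HepG2-CYP2B6-hCAR cells, 2500/well, 4 h pre-incubation; compounds 15 conc.; PK11195 0.75 uM final; 24 h, 37 C/5% CO2; ONE-Glo luciferase read.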

[20] = qHTS assay to identify small molecule agonists of H2AX (AID 1224845; active means well fitted activation curve with a large enough effect in the signal ratio in the repeat runs, not every such curve was filed as active; the % refers to the signal ratio)
In short: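 Wild-type CHO-K1 cells plated overnight, then exposed 3 hr at 37C to compounds at 15 concentrations (0.76% DMSO). Lysed, then HTRF anti-pH2AX(S139)-cryptate/anti-H2AX-d2 detection after 24 hr at room temperature; emissions 665 and 620 nm.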

Nuclear receptor subfamily 1 group I member 3 (Homo sapiens), sequence (Q14994 whole entry, looked up): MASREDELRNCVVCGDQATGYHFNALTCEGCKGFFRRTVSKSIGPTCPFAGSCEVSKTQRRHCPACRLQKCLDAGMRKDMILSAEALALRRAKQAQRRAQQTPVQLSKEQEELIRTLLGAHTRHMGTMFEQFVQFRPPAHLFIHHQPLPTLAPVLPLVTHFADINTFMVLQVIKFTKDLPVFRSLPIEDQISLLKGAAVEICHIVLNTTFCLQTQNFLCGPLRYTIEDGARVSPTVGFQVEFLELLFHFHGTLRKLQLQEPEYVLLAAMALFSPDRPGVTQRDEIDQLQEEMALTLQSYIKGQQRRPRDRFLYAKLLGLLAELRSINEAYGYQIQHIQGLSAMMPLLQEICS
Thyrotropin receptor (Homo sapiens), sequence (P16473 whole entry, looked up): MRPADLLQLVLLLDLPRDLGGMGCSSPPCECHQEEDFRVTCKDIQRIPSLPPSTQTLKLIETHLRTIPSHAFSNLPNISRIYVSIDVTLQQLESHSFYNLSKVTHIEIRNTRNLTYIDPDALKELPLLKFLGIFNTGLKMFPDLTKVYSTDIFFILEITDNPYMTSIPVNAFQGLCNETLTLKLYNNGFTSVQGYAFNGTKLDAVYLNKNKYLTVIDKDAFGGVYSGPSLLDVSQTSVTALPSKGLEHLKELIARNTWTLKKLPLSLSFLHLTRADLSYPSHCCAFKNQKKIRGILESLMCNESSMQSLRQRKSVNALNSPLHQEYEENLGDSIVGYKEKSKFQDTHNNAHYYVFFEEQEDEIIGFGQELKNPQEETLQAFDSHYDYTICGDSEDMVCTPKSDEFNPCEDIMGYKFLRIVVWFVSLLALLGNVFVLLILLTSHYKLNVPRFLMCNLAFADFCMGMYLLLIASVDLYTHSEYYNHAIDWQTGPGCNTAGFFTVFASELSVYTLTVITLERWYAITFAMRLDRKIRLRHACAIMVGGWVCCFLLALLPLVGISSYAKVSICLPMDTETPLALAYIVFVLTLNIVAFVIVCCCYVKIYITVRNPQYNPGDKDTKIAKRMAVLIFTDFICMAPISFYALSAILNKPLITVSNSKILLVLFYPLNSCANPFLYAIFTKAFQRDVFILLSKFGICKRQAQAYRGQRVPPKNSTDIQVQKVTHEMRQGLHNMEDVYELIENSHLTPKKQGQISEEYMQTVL
Retinoic acid receptor RXR-alpha (Homo sapiens), sequence (P19793 whole entry, looked up): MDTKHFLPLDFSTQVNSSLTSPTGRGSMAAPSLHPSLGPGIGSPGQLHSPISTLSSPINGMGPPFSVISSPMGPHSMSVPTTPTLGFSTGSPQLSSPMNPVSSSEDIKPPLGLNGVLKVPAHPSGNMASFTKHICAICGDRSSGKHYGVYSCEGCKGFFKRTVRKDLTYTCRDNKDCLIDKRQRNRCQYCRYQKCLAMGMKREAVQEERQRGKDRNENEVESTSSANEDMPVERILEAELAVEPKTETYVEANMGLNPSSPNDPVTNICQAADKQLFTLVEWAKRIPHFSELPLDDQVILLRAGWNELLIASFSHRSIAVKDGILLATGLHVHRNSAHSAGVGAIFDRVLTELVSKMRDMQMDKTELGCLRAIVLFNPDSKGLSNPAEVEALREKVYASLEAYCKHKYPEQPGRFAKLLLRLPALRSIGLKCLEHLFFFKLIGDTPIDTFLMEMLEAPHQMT
Luciferin 4-monooxygenase (Photinus pyralis), sequence (P08659 whole entry, looked up): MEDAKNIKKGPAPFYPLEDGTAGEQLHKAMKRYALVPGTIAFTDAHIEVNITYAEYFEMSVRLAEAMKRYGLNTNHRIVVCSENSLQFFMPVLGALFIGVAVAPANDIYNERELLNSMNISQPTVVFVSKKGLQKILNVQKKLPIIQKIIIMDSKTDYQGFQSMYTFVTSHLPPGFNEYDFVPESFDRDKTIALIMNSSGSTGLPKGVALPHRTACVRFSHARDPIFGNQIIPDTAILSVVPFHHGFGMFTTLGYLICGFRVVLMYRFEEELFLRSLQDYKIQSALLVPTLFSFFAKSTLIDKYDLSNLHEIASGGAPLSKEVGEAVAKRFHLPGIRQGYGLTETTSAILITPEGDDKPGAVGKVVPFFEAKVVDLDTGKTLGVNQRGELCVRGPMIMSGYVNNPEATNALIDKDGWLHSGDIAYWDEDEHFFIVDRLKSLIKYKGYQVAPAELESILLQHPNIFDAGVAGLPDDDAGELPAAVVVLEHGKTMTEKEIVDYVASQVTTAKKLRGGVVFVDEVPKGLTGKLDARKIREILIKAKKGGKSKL

SMILES	Potency [1]	outcome [2]	outcome [3]	Potency [4]	Potency [5]	Potency [6]	Potency [7]	outcome [8]	Potency [9]	outcome [10]	outcome [11]	outcome [12]	Potency [13]	outcome [14]	Potency [15]	Potency [16]	outcome [17]	Potency [18]	Potency [19]	outcome [20]
CCC(CO)CO	inactive	inactive	inactive	inactive	inactive	inactive	inactive	inactive	inactive	inactive	inactive	inactive	–	–	–	–	–	–	–	–
CCNC(=O)NCCCOc1cccc(CN2CCCCC2)c1	inactive	inactive	inactive	inactive	inactive	inactive	inactive	inactive	inactive	inactive	inactive	inactive	inactive	inactive	inactive	inactive	–	–	–	–
CC(C)CCCCCCOC(=O)C1CCCCC1C(=O)OCCCCCCC(C)C (centres undefined)	inactive	inactive	inactive	inactive	inactive	inactive	inactive	inactive	inactive	inactive	inactive	inactive	–	–	inactive	–	inactive	–	–	–
O=c1cc(O)c(Cl)c[nH]1	inactive	inactive	inactive	inactive	inactive	inactive	inactive	inactive	inactive	inactive	inactive	inactive	–	–	inactive	–	inactive	–	–	–
CCCCCCCCCCCCC1CO1 (centres undefined)	inactive	inactive	inactive	inactive	inactive	inactive	inactive	–	inactive	inactive	inactive	inactive	–	–	inactive	–	–	inactive	inactive	inactive
CCCCC(=O)N(C)C	inactive	inactive	inactive	inactive	inactive	inactive	inactive	inactive	inactive	inactive	inactive	inactive	–	–	inactive	–	inactive	–	–	inactive
Cc1ncc([N+](=O)[O-])n1CC(O)CCl (centres undefined)	inactive	inactive	inactive	inactive	inactive	inactive	inactive	–	inactive	inactive	inactive	inactive	inactive	inactive	inactive	inactive	inactive	inactive	–	inactive
Cc1cc(O)c2c(c1)C(=O)c1cccc(O)c1C2=O	inactive	inactive	inactive	inactive	inactive	inactive	inactive	inactive	inactive	inactive	–	inactive	–	–	inactive	–	–	–	–	inactive
CCOC(=O)C(C)(C)C	inactive	inactive	inactive	inactive	inactive	inactive	inactive	inactive	inactive	inactive	inactive	inactive	–	–	inactive	–	inactive	–	–	inactive
CCCCCCCC[Si](OCC)(OCC)OCC	inactive	inactive	inactive	inactive	inactive	inactive	inactive	inactive	inactive	inactive	inactive	inactive	–	–	inactive	–	–	–	–	inactive
CC(CC(=O)O)CC(C)(C)C (centres undefined)	inactive	inactive	inactive	inactive	inactive	inactive	inactive	–	inactive	inactive	–	inactive	–	–	inactive	–	–	inactive	inactive	inactive
CC(C)(C)NCCO	inactive	inactive	inactive	inactive	inactive	inactive	inactive	inactive	inactive	inactive	–	inactive	inactive	inactive	inactive	inactive	–	–	–	inactive
Nc1ccc(S(=O)(=O)NC(=O)c2ccccc2)cc1	inactive	inactive	inactive	inactive	inactive	inactive	inactive	–	inactive	inactive	inactive	–	–	–	inactive	–	inactive	–	–	–
OC(CCN1CCCCC1)(c1ccccc1)c1ccccc1	inactive	inactive	inactive	inactive	inactive	inactive	–	inactive	inactive	inactive	inactive	–	–	–	inactive	–	–	–	–	inactive
C[C@@H]1C[C@H]2[C@@H]3C[C@H](F)C4=CC(=O)C=C[C@]4(C)[C@@]3(F)[C@@H](O)C[C@]2(C)[C@@]1(O)C(=O)CO	inactive	inactive	inactive	inactive	inactive	inactive	–	inactive	inactive	inactive	inactive	inactive	inactive	inactive	inactive	inactive	inactive	inactive	inactive	inactive
C[Si]1(C)N[Si](C)(C)N[Si](C)(C)N1	inactive	inactive	inactive	inactive	inactive	inactive	–	inactive	inactive	inactive	inactive	inactive	–	–	inactive	–	–	inactive	inactive	inactive
CC(=O)OC(C(=O)c1ccccc1)c1ccccc1 (centres undefined)	inactive	inactive	inactive	inactive	inactive	inactive	inactive	–	inactive	inactive	inactive	inactive	–	–	inactive	–	inactive	inactive	–	inactive
NC(=O)NNC(N)=O	inactive	inactive	inactive	inactive	inactive	inactive	inactive	–	inactive	inactive	inactive	inactive	inactive	inactive	inactive	inactive	inactive	–	–	inactive
CCCCC(CC)CNC(=O)CC(C)OC(=O)CCC(=O)O (centres undefined)	inactive	inactive	inactive	inactive	29.8 µM (active)	inactive	–	inactive	inactive	inactive	inactive	inactive	inactive	–	inactive	inactive	inactive	inactive	inactive	inactive
C=CCOC(=O)c1ccc(C(=O)OCC=C)c(C(=O)OCC=C)c1	inactive	inactive	inactive	inactive	inactive	inactive	–	–	inactive	inactive	inactive	inactive	inactive	inactive	inactive	inactive	inactive	inactive	inactive	–
CCN(Cc1cccc(S(=O)(=O)O)c1)c1ccccc1	inactive	inactive	inactive	inactive	inactive	inactive	–	inactive	inactive	inactive	inactive	inactive	–	–	inactive	–	inactive	inactive	inactive	–
CC(=O)Nc1ccc(C)cc1	inactive	inactive	inactive	inactive	inactive	inactive	–	inactive	inactive	inactive	–	inactive	inactive	inactive	inactive	inactive	–	–	–	–
O=C1OC(=O)c2ccccc21	inactive	inactive	inactive	inactive	inactive	inactive	–	inactive	inactive	inactive	inactive	inactive	–	–	inactive	–	inactive	–	–	inactive
CNC(=O)NC	inactive	inactive	inactive	inactive	inactive	inactive	–	inactive	inactive	inactive	inactive	inactive	–	–	inactive	–	inactive	–	–	inactive
CCCCCCCCC(=O)OCC	inactive	inactive	inactive	inactive	inactive	inactive	–	inactive	inactive	inactive	inactive	inactive	inactive	inactive	inactive	inactive	inactive	–	–	inactive
CC(=O)OCC(=O)[C@@]1(O)[C@H](OC(C)=O)C[C@H]2[C@@H]3CCC4=CC(=O)C=C[C@]4(C)[C@@]3(F)[C@@H](O)C[C@@]21C	inactive	inactive	inactive	inactive	inactive	inactive	–	inactive	inactive	inactive	–	inactive	–	–	inactive	–	–	inactive	inactive	inactive
N#CCCOCCOCCC#N	inactive	inactive	inactive	inactive	inactive	inactive	–	inactive	inactive	inactive	inactive	inactive	–	–	inactive	–	inactive	–	–	inactive
Nc1ccc(C(=O)OCC(O)CO)cc1 (centres undefined)	inactive	inactive	inactive	inactive	inactive	inactive	inactive	–	inactive	inactive	–	inactive	inactive	inactive	inactive	inactive	inactive	–	inactive	–
